Gli-Sufu antag: Gli-Sufu pathway antagonism; AID 588413; Sufu-KO-LIGHT fibroblasts, Gli luciferase reporter luminescence; 340,000 compounds, 0.74% hits; inhibition, % at 5 µM;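 active = inhibition above about 55%, limit read from the data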;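 also: 0% = DMSO-treated cells and 100% = wells with medium but no cells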
NCOA2 inhibitor: human SRC2 (NCOA2) inhibition | HEK293 GAL4-SRC2 luciferase reporter, luminescence | inhibition, % at 9 µM | 370,000 compounds, 0.17% hits | Q15596 | AID 651957;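 active = inhibition above the mean inhibition of all tested compounds plus 3 SD, set per campaign, cut at about 52% in these data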;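 also: 0% = DMSO treated cells and 100% = cells given Gossypol at 36 µM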
NR2F2 inh: blocks human COUP-TFII nuclear receptor | P24468 | HEK293T NGFI-A luciferase reporter, luminescence | inhibition, % at 8.6 µM | 370,000 compounds, 0.7% hits | AID 686940;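 active = inhibition above a per-plate cutoff, mean inhibition of test wells between control levels plus 3 SD, cut at about 38% in these data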;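 also: cells cotransfected with COUP-TFII expression vector driving the NGFI-A reporter; 0% = median of COUP-TF2 test wells and 100% = reporter-only cells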
LRH-1 inv ag: inverse agonists of human LRH-1 (NR5A2); HEK293T StAR-luciferase reporter, LRH-1 transfected, 24 h; inhibition, % at 3.6 µM; 360,000 compounds, 0.13% hits;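 active = inhibition above the mean inhibition of all tested compounds plus 3 SD, cut at about 73% in these data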;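 also: 0% = DMSO wells and 100% = reporter-only cells lacking LRH-1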
NCOA3 inh: inhibits human SRC3 coactivator; Q9Y6Q9; HEK293 GAL4-SRC3 luciferase reporter, luminescence; inhibition, % at 3.6 µM; 360,000 compounds, 0.17% hits; AID 588352;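 active = inhibition above a per-campaign cutoff, the mean of all compounds plus 3 SD, cut at about 60% in these data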;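 also: 0% = DMSO-treated cells and 100% = gossypol-treated cells at 36 µM; higher means less SRC3-driven luciferase light from the GAL4 reporter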
SRC1 inh: inhibits human SRC1 coactivator; Q15788; inhibition, % at 3.6 µM; HEK293 GAL4-SRC1 luciferase reporter, luminescence; 360,000 compounds, 0.12% hits;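 active = inhibition above the campaign mean plus 3 SD, with each screening campaign given its own cutoff, cut at about 60% in these data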;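 also: 0% = DMSO treated cells and 100% = gossypol at 36 µM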
Gal4-VP16 ctr: VP16 inhibition counter-screen for COUP-TFII | 2,500 compounds, 25% hits | shares compounds with NR2F2 inh | AID 687007 | HEK293 Gal4-VP16 luciferase reporter, luminescence | inhibition, % at 8.5 µM; in the data active = inhibition above about 13%
COUP-TFII conf: confirmation of human COUP-TFII (NR2F2) inhibitors; HEK293 NGFI-A luciferase reporter, luminescence; inhibition, % at 8.5 µM; shares compounds with NR2F2 inh; 2,500 compounds, 45% hits;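 active = mean inhibition over three repeats above a set limit taken from the earlier primary screen, cut at about 38% in these data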;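 also: 100% = cells given the luciferase reporter alone without the COUP-TF2 vector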
* hit, by the source's call; . = no result given. This is a sample that favours compounds with a hit; in the whole collection about 1.3% have one here.

SMILES	Gli-Sufu antag	NCOA2 inhibitor	NR2F2 inh	LRH-1 inv ag	NCOA3 inh	SRC1 inh	Gal4-VP16 ctr	COUP-TFII conf
OC[C@H]1O[C@@H](n2cnc3c(Nc4ccccc4)ncnc32)[C@H](O)[C@@H]1O	-9.6	-67.0	-64.3	-65.7	-48.2	-135.5	.	.
O=c1c2ccccc2oc2cc(C#CC3(O)CCCCC3)ccc12	36.4	50.0	69.1*	53.3	62.3*	65.0*	5.3	66.5*
O=c1cc(-c2ccc(O)cc2)oc2ccc3ccccc3c12	3.6	46.1	55.3*	21.3	27.7	11.6	13.6*	46.2*
CN(C)c1ccc(CNc2ncnc3sccc23)cc1	62.7*	18.6	66.2*	46.8	12.4	24.9	10.6	51.6*
COc1ccc(CCNC(=O)C(=O)NCC2OCCN2S(=O)(=O)c2ccc(Cl)cc2)cc1OC (stereo not drawn)	3.2	20.8	42.4*	12.5	2.3	-3.3	2.8	17.3
CCOC(=O)CC1(Cc2ccccc2)Oc2ccccc2O1	.	-16.6	-3.9	.	.	.	.	.
COc1ccc(CN2CCC(C(=O)Nc3ccc(Oc4ccccc4)nc3)CC2)cc1F	28.7	36.5	47.8*	5.9	18.5	11.4	-1.4	31.2
C[C@@H]1ON(C)[C@H]2C[C@H]3c4cc(Br)ccc4CCN3C[C@@H]12	.	21.6	9.5	.	.	.	.	.
O=C(N[C@H](Cc1ccccc1)C(=O)NCC1CCCCC1)[C@H]1O[C@@H](n2ccc(=O)[nH]c2=O)[C@H](O)[C@@H]1O	.	-24.6	-10.8	.	.	.	.	.
O=c1c2ccccc2n(Cc2ccccc2)n1[C@@H](Cc1ccccc1)Cn1cc(C2CCCC2)nn1	.	16.6	-5.7	.	.	.	.	.
O=C(Nc1cccc(S(=O)(=O)N2CCCCC2)c1)c1ccc2c(=O)n3c(nc2c1)CCCCC3	13.1	26.1	44.9*	26.4	32.2	12.7	-0.5	48.8*
O=C(c1ccc(Oc2ccc([N+](=O)[O-])cc2)cc1)N1CCCCCC1	40.8	8.1	46.5*	0.9	5.8	15.2	-5.4	14.2
O=C(Nc1ccc(S(=O)(=O)N2CCCC2)cc1)c1ccc(CN2CCOCC2)cc1	-9.2	23.9	63.3*	33.3	28.9	24.0	6.0	48.5*
C=Cc1ccc(C(=O)N2CCC(n3nnc4ncccc43)CC2)cc1	.	-15.8	7.3	.	.	.	.	.
CCN1CCCCC(NC(=O)c2ccc(Cl)cc2Cl)C1=O (stereo not drawn)	.	-11.2	-13.4	.	.	.	.	.
COc1ccc2ccccc2c1/C=N/NC(=O)c1cccc(Br)c1	-10.0	-4.0	7.0	4.0	1.6	7.1	.	.
Fc1ccc(C2N(c3ccccc3)C(=S)N3CCCN23)cc1 (stereo not drawn)	5.3	15.9	6.2	-6.6	12.3	-4.4	.	.
O=C(Nc1ccc(-c2nc3ccccc3o2)cc1)c1cc(-n2cnnc2)ccc1Cl	2.6	5.1	34.1	16.8	-3.5	12.4	.	.
O=C(C1CCCN(S(=O)(=O)c2ccccc2)C1)N1CCCc2ccccc21 (stereo not drawn)	-3.1	13.4	37.5*	17.1	-12.3	4.6	-9.7	8.2
O=C(Nc1ccc(Oc2ccccc2)cc1)c1ccc2sc([C@H]3C[C@H](O)[C@@H](CO)O3)nc2c1	.	28.2	73.8*	37.9	5.4	32.1	-22.1	46.0*
COc1ccc(/C=C2\SC(=O)N(CCCC(=O)Nc3cc(Cl)ccc3C(=O)O)C2=O)cc1	73.9*	92.1*	100.6*	81.6*	83.3*	77.8*	88.8*	101.1*
COCCn1c(C)c(C)c2c(NCCc3ccccc3)ncnc21	24.8	11.8	46.8*	22.8	26.3	23.1	9.6	64.1*
O=C(Nc1ccc(-c2cn3ccsc3n2)cc1)c1ccc(F)c(S(=O)(=O)N2CCOCC2)c1	11.3	29.5	46.9*	-35.8	28.8	4.0	-21.9	-13.0
Fc1ccc(NC(=S)NNc2ncc(C(F)(F)F)cc2Cl)c(F)c1	24.7	17.0	57.5*	33.9	54.9	38.4	19.6*	36.5
CCOC(=O)[C@@]12CCC3=C1N(CCC3)C(=O)[C@H](CC(=O)NCC1CCCCC1)C2	.	13.1	-15.2	.	.	.	.	.
SMILES	Gli-Sufu antag	NCOA2 inhibitor	NR2F2 inh	LRH-1 inv ag	NCOA3 inh	SRC1 inh	Gal4-VP16 ctr	COUP-TFII conf
C=CCC1(CC=C)CCCN1C(=O)c1cc(COc2cccc(OC)c2)on1	13.7	19.8	-3.3	-1.8	3.7	20.0	.	.
O=C(Nc1ccc(S(=O)(=O)N2CCCCC2)cc1)c1ccc(CN2CCOCC2)cc1	38.0	.	.	49.9	45.4	28.4	.	.
NS(=O)(=O)c1ccc(NC(=O)COc2ccc(C(=O)c3ccc(F)cc3)cc2)cc1	-21.3	35.9	38.3*	2.3	21.9	13.5	-0.6	8.1
CN(CCc1ccccc1)C(=O)c1ccc(NC(=O)Cc2ccc(NC(=O)C3CCCN(C(=O)CCc4ccccc4)C3)cc2)cc1 (stereo not drawn)	41.1	21.0	72.7*	54.4	31.9	19.9	3.0	71.5*
CC(C)(C)c1ccc(C(=O)Nc2ccc(CN3CCS(=O)(=O)CC3)cc2)cc1	-9.0	16.0	47.4*	19.4	13.8	15.6	-16.0	31.8
COc1cccc(CNc2nc(NCC3CC3)nc3ccsc23)c1OC	.	40.6	58.5*	34.1	21.0	6.1	-3.0	19.4
COc1cccc(N2CCN(c3ncnc4c3[nH]c3ccc(F)cc34)CC2C)c1 (stereo not drawn)	91.2*	81.3*	90.8*	89.2*	87.3*	84.7*	92.3*	108.5*
O=C(NCc1cccnc1)c1c[nH]c2cc3c(cc2c1=O)OCCO3	7.5	-44.0	39.4*	-15.0	-4.2	-13.3	-117.0	30.4
FC(F)(F)c1cccc(Nc2cc(-c3ccccc3)nc3ncnn23)c1	-0.9	-1.4	13.0	-8.6	33.9	-6.4	.	.
O=C(OCc1cn(Cc2cccc(Cl)c2)nn1)N1CCOCC1	.	14.1	17.2	.	.	.	.	.
O=C(C(=O)c1cc(Br)ccc1O)c1cc(Br)ccc1O	29.3	15.8	39.1*	16.2	17.1	-1.6	6.5	10.2
O=C(/C=C/c1ccc(-c2ccccc2)cc1)NC1=NCCS1	.	.	-29.3	.	.	.	.	.
CC1CC(C)C(=NNC(N)=O)C(C(O)CC2CCC(=O)NC2=O)C1 (stereo not drawn)	7.3	57.5*	81.7*	99.1*	73.6*	75.5*	-11.9	20.3
CC(C)NC(=O)CN1C(=O)c2ccccc2S1(=O)=O	5.2	-23.2	-11.6	-13.5	13.8	3.9	.	.
O=C(c1ccc(S(=O)(=O)N2CCCC2)cc1)N1CCCCCC1	5.4	-4.4	8.9	18.1	6.1	-6.5	.	.
